Laboratory results from the supplement of paper PMC3842684.

Tests used:
[1] = system: P. falciparum NF54-pfs16-GFP early (I-III) stage gametocytes; assay: relative % inhibition of viable gametocyte number; higher = more gametocytocidal; conditions: stage: early (I-III) gametocyte, incubation 72 h
Summary of the method: (§1)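 Relative inhibition was normalised to in-plate vehicle and positive-control wells, with viable gametocytes defined on confocal images as elongated GFP objects whose MitoTracker Red signal exceeded a cut-off. NF54 pfs16-GFP gametocytes, magnet-isolated at early (I/IIa, day 2) or late (day 8) stage, were plated at 10% parasitaemia, 0.1% haematocrit with compound at 5 or 0.5 µM. Plates were incubated 72 h at 37°C, 5% CO2, 5% O2, then stained overnight.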

[2] = system: P. falciparum NF54-pfs16-GFP late (IV-V) stage gametocytes; assay: as above; conditions: stage: late (IV-V) gametocyte, incubation 72 h
Summary of the method: as §1

Row | SMILES | relative % inhibition ([1]; 0.5 µM) [%] | relative % inhibition ([1]; 5 µM) [%] | relative % inhibition ([2]; 0.5 µM) [%] | relative % inhibition ([2]; 5 µM) [%]
1 | COc1ccc(C2NCCc3c2[nH]c2ccccc32)cc1CN1CCN(c2ccc(F)cc2)CC1 (stereo unspecified) | 18.2 | 90 | 8.16 | 58
2 | Cc1c(C)n(CC(O)CNC2CCCCC2C)c2ccccc12 (stereo unspecified) | 41.6 | 98.7 | 34.2 | 54.5
3 | CCN1CCN(Cc2ccc(NC(=O)c3cc4ccc5cccnc5c4[nH]3)cc2)CC1 | 21.1 | 59.1 | -6.9 | 3.45
4 | Nc1ccn(C2O[C@H](CO)[C@@H](O)[C@H]2O)c(=O)n1 (stereo partly specified) | -12.7 | 9.7 | 8.91 | -10.9
5 | COc1ccc(CN2CCCC(C(=O)c3ccc(C(F)(F)F)cc3)C2)c(O)c1 (stereo unspecified) | -2.13 | 93.7 | 14.8 | 16.7
6 | O=C(Nc1ccccc1O)c1ccc(-c2ccc(Cl)cc2Cl)o1 | 21.2 | -5.25 | 19.3 | 17.5
7 | Cc1ccc(Nc2nc(NCCO)c3ccccc3n2)cc1C | -7.63 | 84.7 | 38 | 53.9
8 | CCCc1c(C)nc2ccc(Br)cc2c1O | 4.64 | -4.44 | 25.1 | 59.8
9 | Clc1ccc2c(N3CCCC3)ccnc2c1 | 21.2 | 65.9 | 11.2 | -4.99
10 | Cc1ccc(F)cc1NC(=O)c1cc(Cl)ccc1Nc1ccccc1 | 23.8 | 73.8 | 23.8 | 46.8
11 | CC(C)c1ccc(CNCC(O)c2ccccc2)cc1 (stereo unspecified) | 5.28 | 89.6 | 17.3 | 39.8
12 | O=C1C2=C(Nc3ccccc3SC2c2ccccc2)c2ccccc21 (stereo unspecified) | -7.59 | -12.7 | 61.6 | 55.8
13 | Cc1ccc(-c2cc3c(nn2)-c2ccccc2C3=O)cc1 | 2.74 | 95 | 102 | 70.6
14 | CCOC(=O)c1cnc2c(C)cc(C)cc2c1Nc1ccc(OC)c(OC)c1 | 2.37 | 7.56 | -4.75 | 3.59
15 | COc1ccc(C(O)(CCC(C)C)C(CN2CCOCC2)c2ccc(Cl)cc2)cc1 (stereo unspecified) | 6.71 | 94.3 | 12.1 | 25
16 | COc1ccc(-c2cn3c(C(=O)Nc4ccccc4Cl)c(-c4ccccc4)c4c3n2CCCC4)cc1 | 10.5 | 30.9 | 4.28 | 22.5
17 | O=C1c2ccccc2-c2nnc(-c3ccc(Br)cc3)cc21 | 16.6 | 10 | 75.4 | 88.5
18 | CCC(=O)Nc1nnc(Cc2ccc(OC)c(OC)c2)s1 | 16.8 | 4.14 | 0.759 | 6.51
19 | C[n+]1c2ccccc2nc2ccc(NCCO)cc21 | 6.83 | 0.402 | 13.2 | 4.26
20 | O=C(CCc1ccccc1)c1ccccc1OCC(O)CN1CCCCC1 (stereo unspecified) | 12.7 | 96.8 | 15 | 48.2
21 | Oc1c(C(Nc2ccccn2)c2cccc(Oc3ccccc3)c2)ccc2cccnc12 (stereo unspecified) | 1.66 | 98.2 | 18.4 | 97.7
22 | c1ccc(-c2ccc(-c3nc4ccccc4[nH]3)cc2)cc1 | -4.6 | -6.39 | 15.9 | 5.71
23 | CCCCNc1nc(NC(C)(C)C)nc(NC(C)(C)C)n1 | -7.87 | 40.6 | 31.7 | 43.5
24 | O=C(CSc1nccn2nc(-c3ccccc3)cc12)Nc1cc(C(F)(F)F)ccc1Cl | 3.61 | -9.64 | 15.1 | -0.775
25 | O=C1c2ccc3c4c(ccc(c24)C(=O)N1CCCCO)C(=O)N(CCCCO)C3=O | -9.07 | 4.23 | 5.48 | 4.35

Row | SMILES | relative % inhibition ([1]; 0.5 µM) [%] | relative % inhibition ([1]; 5 µM) [%] | relative % inhibition ([2]; 0.5 µM) [%] | relative % inhibition ([2]; 5 µM) [%]
26 | OC1CCCCC1C1(NC(=S)Nc2ccccc2)CCCCC1 (stereo unspecified) | 2.55 | 71.5 | 33.8 | 90.8
27 | CCN1CCN(c2c(C(=O)c3ccccc3)cnc3cc(OC)c(OC)cc23)CC1 | 2.47 | -13.5 | 12.1 | -8.91
28 | CC(C)(C)CC(C)(C)NCC(O)COc1ccc(Cl)cc1Cl (stereo unspecified) | 34.8 | 92.4 | 90.2 | 114
29 | CC(C)(C)c1ccc(C(=O)Nc2c3c(nn2-c2cccc(Cl)c2)CSC3)cc1 | -12.5 | 10.5 | -5.32 | 8.85
30 | O=C(Nc1ccc(N2CCCCC2)c(Cl)c1)c1ccc(Br)o1 | 5.95 | 8.62 | 6.1 | 22.2
31 | O=C(Nc1ccc(Cl)c(Cl)c1)Nc1ccc(Cl)c(Cl)c1 | 4.74 | 96 | 17.5 | 48.8
32 | CCOc1c(Cl)cc(CNCC(O)c2ccccc2)cc1OC (stereo unspecified) | -19.6 | 13.9 | 36.5 | 57.1
33 | Cc1cc(NC(=O)C2c3ccccc3C(=O)N(CC(C)C)C2c2cccs2)no1 (stereo unspecified) | 37.5 | 90.8 | 31.5 | 36.1
34 | CCOC(=O)C1=C(c2ccccc2)N=c2sc(=Cc3cc(C)n(-c4ccc(F)cc4)c3C)c(=O)n2C1c1cccc(OC)c1OC (stereo unspecified) | 14.6 | 96.5 | 50.5 | 59.1
35 | Cc1ccc(Cl)cc1N1CCN(CCCNC(=O)C2CCN(c3nc4ccccc4[nH]3)CC2)CC1 | 20 | 66 | 28.3 | -3.06
36 | CCOc1ccc2nc(C)cc(Nc3ccc(Br)cc3)c2c1 | 38.4 | 58.5 | 14.7 | 57.1
37 | CCOc1cc2c(cc1OCC)C(c1cc(Cl)ccc1O)NCC2 (stereo unspecified) | 13 | 102 | 19 | 26.7
38 | COc1cccc(C2(C)Nc3ccccc3-c3nc4ccccc4n32)c1 (stereo unspecified) | -5.06 | 5.7 | 27.8 | 16.2
39 | CCOc1cc(Cl)c(C(C)NC(=O)c2cccc(OC)c2)cc1OCC (stereo unspecified) | 24.8 | 60.9 | -6.93 | 41.6
40 | OC(CNC1CCCCC1)Cn1c2ccccc2c2ccccc21 (stereo unspecified) | 14.8 | 66 | 49.9 | 104
41 | COc1ccc(C=C2SC(Nc3ccc(F)cc3)=NC2=O)c(OC)c1 | 2.18 | 8.91 | 24.9 | 87.9
42 | COc1nc(Nc2ccc(C(C)C)cc2)nc(OC)n1 | 24.9 | 0.105 | -0.358 | -10.9
43 | O=C(NC(c1ccccc1)c1ccc2cccnc2c1O)c1ccccc1 (stereo unspecified) | 31.4 | 95.3 | 35.8 | 86.9
44 | Cc1cccc(N2C(=O)C3C(C2=O)C2(c4ccccc4)C(=O)C3(c3ccccc3)C(c3ccc4c(c3)OCO4)=C2c2ccc3c(c2)OCO3)c1 (stereo unspecified) | 56.2 | 66.1 | 24.7 | 10.9
45 | Cc1nc2ccccc2c(O)c1CC=C(Cl)Cl | 4.23 | 3.33 | 33.4 | 49.4
46 | Oc1c(CN2CCN(c3ccccc3F)CC2)cc(Br)c2cccnc12 | 15.7 | 89.8 | 22.3 | 79.5
47 | COc1ccc(-c2cc3c(SCC(=O)Nc4cc(C(F)(F)F)ccc4Cl)nccn3n2)cc1 | 14.5 | -14.1 | -14.3 | 3.88
48 | CC1CCN(Cc2ccc(NC(=O)c3cc4ccc5cccnc5c4[nH]3)cc2)CC1 | 19.6 | 94 | 0.926 | 12
49 | COCCNC(=O)c1ccc(OC2CCN(Cc3ccc(F)c(F)c3)CC2)c(Cl)c1 | 7.61 | -0.414 | 14.2 | 39.9
